Drawing on PubChem BioAssay (NCI), this text covers growth for nine molecules.

What all share (assay): NCI-60 one-dose screen, 48 h (100 = growth as untreated, 0 = no growth, -100 = all killed)
Common to all, as to settings: 10 µM unless noted

Assay [1] deals with HCT-15 colon.
Assay [2] relates to SNB-75 CNS.
The test system of assay [3] is SNB-19 CNS.
The test system of assay [4] is U251 CNS.
The subject of assay [5] is PC-3 prostate.
Assay [6] relates to SK-MEL-5 melanoma.
The subject of assay [7] is UACC-62 melanoma.
The subject of assay [8] is LOX IMVI melanoma.
The subject of assay [9] is SK-MEL-28 melanoma.
Assay [10] relates to SK-MEL-2 melanoma.
Assay [11] concerns EKVX NSCLC.
In assay [12] the test system is SN12C renal.
The test system of assay [13] is UO-31 renal.
Assay [14] has as its system TK-10 renal.
The test system of assay [15] is ACHN renal.
Assay [16] concerns CAKI-1 renal.
In assay [17] the test system is CCRF-CEM leukemia.
In assay [18] the test system is MOLT-4 leukemia.
Assay [19] has as its system A498 renal.
For assay [20], the system named is HT29 colon.

This is part of a sample that, as a whole, favours compounds with a hit. Of some 83,000 tested, about 20% had one in any assay.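 In brief: 96-well plates, 48 h treatment, single concentration, percent growth endpoint.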 A number with no mark means an inactive call. The source made the active and inactive calls. How the source made its calls: active means growth percent below 10; inactive means the rest.

`Cc1[nH]cnc1/C=C1\SC(N2CCCCC2)=NC1=O`: the growth in assay [1] is 107%; in assay [2], 111%; in [3], 102%; in [4], 108%; in [5], 106%; in assay [6], 103%. The growth in [7] was 100%; in assay [8], 97.7%; in assay [9], 119%; in assay [10], 98%; in assay [11], 108%; in assay [12] it was 98.4%. The growth in assay [13] is 83%; in assay [14] it was 109%; in [15], 106%; in assay [16], 112%; in assay [17], 99.3%; in assay [18], 100%.

As for `c1ccc2c(-c3nc4ccccc4[nH]3)cccc2c1`, the growth in assay [1] was 27.1%; in assay [2] it was 27.8%; in assay [3], 52.5%; in assay [4] it was 12.5%; in assay [5] it was 54.1%; in assay [6], 20.1%. Besides, the growth in assay [7] was 32.2%; in [8], 34.6%; in assay [9], 51.5%; in assay [11], 70%; in assay [12], 47.3%; in [13], 60.5%. For the same molecule, the growth in assay [15] is 52.7%; in [16], 61.2%; in assay [19], 29.1%; in assay [17], 22.3%; in [18], 11.6%.

As for `CCN1CCN(c2nc(NNC(=O)Cc3ccccc3)nc(N3CCN(C(c4ccccc4)c4ccccc4)CC3)n2)CC1`, the growth in assay [1] is 22.9%; in [20], -7.32% (active); in assay [3] it was 84.2%; in assay [5], 63.7%; in assay [8], -54.9% (active); in assay [9], 92.6%. The growth in assay [10] was 37.6%; in assay [11], 75.7%; in assay [12] it was 77.9%; in [13] it was 61.7%; in [14] it was 89.1%; in assay [15], 86.4%. In addition, the growth in assay [17] was 42.6%; in [18], 38.5%.

As for `CC12CCC3C(=CCc4cc(O)ccc43)C1CCC2=O` (stereo unspecified), the growth in assay [1] is 96.1%; in assay [2] it was 104%; in assay [3], 103%; in assay [4], 98.7%; in assay [5] it was 88.9%; in assay [6], 97.5%. Besides, the growth was 88.9% in assay [7]; 102% in assay [8]; 103% in assay [9]; 119% in assay [10]; 72.3% in assay [11]; 97.5% in assay [12]. In addition, the growth in [13] was 76%; in assay [15], 93.1%; in assay [16] it was 92.6%; in [19], 102%; in [17] it was 95.5%; in assay [18] it was 85.4%.

`COc1ccccc1-n1c(-c2ccc(O)cc2C)cn2c3c(=O)[nH]c(=O)n(C)c3nc12`: the growth in [1] was 98.4%; in assay [2], 7.76% (active); in assay [3], 117%; in [4] it was 97.6%; in [5], 77.1%; in assay [6] it was 81.5%. The growth in [7] is 76.6%; in [8], 72.6%; in assay [9], 104%; in assay [11], 98.7%; in assay [12], 75%; in assay [13], 74.2%. Besides, the growth was 74% in assay [15]; 79.4% in assay [16]; 80.2% in assay [19]; 106% in assay [17]; 81.4% in assay [18].

With `O=C1c2cc3c(cc2-c2c1c1ccc(Cl)cc1c(=O)n2CCCNCCO)OCO3`, the growth is -78.3% (active) in assay [1]; -88.8% (active) in assay [2]; -62.8% (active) in assay [3]; -94.6% (active) in assay [4]; -85.5% (active) in assay [5]; -70.7% (active) in [7]. For the same molecule, the growth is -89.2% (active) in assay [8]; -74% (active) in assay [9]; -65.3% (active) in assay [11]; -66.6% (active) in assay [12]; -81.7% (active) in assay [13]; -87.5% (active) in assay [15]. In addition, the growth is -80% (active) in [16], -94.4% (active) in assay [19], -24.9% (active) in [17] and -34.5% (active) in assay [18].

As to `CCOC(=O)OCC(=O)[C@@]1(O)CC[C@H]2[C@@H]3CCC4=CC(=O)CC[C@]4(C)[C@H]3[C@@H](O)C[C@@]21C`, the growth is 105% in [1]; 119% in [2]; 96.4% in assay [3]; 92% in assay [5]; 98.2% in assay [6]; 87.6% in assay [7]. Also, the growth in [8] is 89.8%; in assay [9], 110%; in assay [10], 102%; in assay [11], 85.4%; in [12] it was 87.2%; in assay [13] it was 76.2%. Besides, the growth in assay [14] was 96.4%; in assay [15] it was 99.3%; in assay [16] it was 90.9%; in assay [19], 98.8%; in assay [17], 84.6%.

For the molecule `COc1cc(Cl)cc(-c2nn(-c3cccc(NC(=O)c4cc(C(F)(F)F)cc(C(F)(F)F)c4)c3)cc2-c2ccncc2)c1`, the growth was 58.6% in [1]; 60.8% in [2]; 86.4% in assay [3]; 35.6% in assay [5]; 67.3% in [6]; 81.4% in assay [7]. The growth was 76.1% in assay [8]; 69.8% in assay [12]; 54.3% in assay [13]; 58.2% in [15]; -1.74% (active) in assay [19]; 57.1% in [17]. Also, in assay [18], the growth was 55.3%.

For `CC1(C)CC2(C)CC(=O)C1C(C(=O)O)C2C(=O)O` (stereo unspecified), the growth was 110% in assay [1]; 96.4% in assay [2]; 113% in assay [3]; 101% in [4]; 108% in assay [5]; 102% in assay [6]. The growth was 102% in assay [7]; 101% in [8]; 117% in [9]; 121% in assay [11]; 105% in assay [12]; 98% in assay [13]. Moreover, the growth in assay [15] is 97.2%; in [16], 114%; in assay [17] it was 99.4%; in assay [18], 94.3%.
